# Measured values: PubChem BioAssay AID463173 (ICCB-Longwood Screening Facility, Harvard Medical School, 2010)
# Hit rate of the full screen: of about 52,000 compounds, about 1,700 (3.3%) were called active. The sample as a whole holds a higher share of actives than the screen did. Values without a mark were called inactive. Rule as the data show it: active = survival mostly below about 52% (no sharp cut-off); inactive = mostly above about 56%.
# Tested on: Wild type
# Experiment: growth inhibition of S. aureus wild type versus tarO mutant, primary screen, teichoic acid synthesis inhibitors, RN4220, OD600 (AID 463173)
# Details: S. aureus RN4220 wild type/DeltatarO growth, OD600, 18 h, hits give low values, screened at 18.75 µg/mL (by protocol)
row,SMILES,survival
1,CCCCOc1ccc(C2(C(=O)O)CCCC2)cc1,105%
2,CCOC(=O)c1cc(=O)n2[nH]c(-c3ccc(C)cc3)cc2n1,107%
3,O=C(c1nc(-c2ccc(Cl)cc2)n2c1CCCCC2)N1CCN(c2ccccc2F)CC1,68%
4,CCOC(=O)c1c(NC(=O)CCCOc2ccc(C(C)(C)C)cc2)sc2c1CCC2,7% (active)
5,CC1=C(C(=O)NCc2cccc(F)c2)C2(CCCCC2)OC1=O,10% (active)
6,Cc1ccc(NC2=C(CC(=O)O)C(c3ccc(F)cc3)N(c3ccc(C)cc3)C2=O)cc1 (stereo not given),74%
7,CC1=CC(C)C2C(=O)N(c3ccccc3)C(=O)C2C1 (stereo not given),111%
8,COC(=O)C(C)n1nnc2sc(-c3ccccc3)cc2c1=O (stereo not given),88%
9,COc1ccc(-c2nc3scc(CCNS(=O)(=O)c4c(C)noc4C)n3n2)cc1OC,123%
10,COCCCNC(=O)c1ccc2c(c1)N(Cc1ccccc1)C(=O)c1ccccc1S2,75%
11,CCOc1ccccc1CNC(=O)C(CC)n1nc(C)c2c(C)n(-c3ccccc3)nc2c1=O (stereo not given),88%
12,COc1ccccc1CNC(=O)c1cc2c(-c3ccc(Cl)cc3)nn(C)c2s1,151%
13,COc1ccccc1NC(=O)c1sc2cccc(Cl)c2c1Cl,71%
14,O=C(NCc1ccc(Cl)cc1)c1ccc2oc(=O)n(Cc3ccccc3)c2c1,129%
15,O=C(Nc1ccccc1C(F)(F)F)N1CC=C(c2c[nH]c3ccccc23)CC1,127%
16,O=C(CN1CCCN(Cc2ccc(F)cc2)S1(=O)=O)NCc1ccccc1Cl,78%
17,O=C(Nc1ccc2nc(SCCOc3ccccc3Cl)sc2c1)c1cccs1,72%
18,CC(=O)Nc1cc(-n2cnnn2)ccc1C,98%
19,COc1ccccc1NC(=O)c1cc2c(C)nn(-c3ccccc3)c2s1,1% (active)
20,O=C(CCSCc1cccc(Cl)c1)NCCc1ccc(Cl)cc1,67%
21,Cc1cccc(NC(=O)CN2c3ccccc3S(=O)(=O)c3ccccc32)c1C,-3% (active)
22,COc1ccccc1C(=O)NCCSc1c(C)[nH]c2ccccc12,52%
23,O=C(NCCCO)C(=O)NCC(c1ccc2c(c1)OCO2)N1CCOCC1 (stereo not given),10% (active)

row,SMILES,survival
1,COc1cc(OC)c(NC(=O)c2cc3c(s2)-c2ccc(Cl)cc2SC3)cc1Cl,96%
2,Cc1ccc(Cl)cc1N1CCN(C(=O)C2CCCN(Cc3nc(-c4cccc(Cl)c4)oc3C)C2)CC1 (stereo not given),84%
3,Cc1ccc(NC(=O)[C@H](Cc2ccccc2)N2Cc3ccccc3C2=O)cc1F,78%
4,Cc1ccc(S(=O)(=O)c2nc(-c3ccco3)oc2SCC(C)C)cc1,39%
5,COc1cccc(C2C=C(c3ccc(C)c(C)c3)Nc3nnnn32)c1OC (stereo not given),71%
6,Clc1cccc(C2=NC(c3cccs3)=Nc3ccc(Br)cc3N2)c1,79%
7,CCOC(=O)c1ccccc1NC(=O)COc1ccccc1-c1nnc(-c2ccccc2)o1,22%
8,Cc1ccc(CN2CCC(CNC(=O)Nc3ccc(Cl)cc3)C2)cc1 (stereo not given),53%
9,O=C(CC(c1cccs1)N1Cc2ccccc2C1=O)Nc1ccccc1F (stereo not given),73%
10,CC(C)(C)c1ccccc1NC(=O)CSc1nc(-c2cccs2)cc(C(F)(F)F)n1,10% (active)
11,COc1cccc2sc(N3CCN(C(=O)CCS(=O)(=O)c4ccc(F)cc4)CC3)nc12,87%
12,COc1ccc(-c2nc3sc(CCNS(=O)(=O)c4c(C)cc(C)cc4C)c(C)n3n2)cc1,-3% (active)
13,CCOC(=O)c1cccc(Nc2cc(-c3ccccc3)ncn2)c1,40%
14,CCC(C)c1ccc(OCC(=O)Nc2cccc(-c3nc4ncccc4o3)c2)cc1 (stereo not given),6% (active)
15,CC(=O)N1CCc2c(sc3c2c(=O)n(-c2ccccc2)c(=O)n3CC(=O)c2ccc(F)cc2)C1,91%
16,O=S(=O)(c1ccc2nc(N3CCN(c4ccccc4)CC3)ccc2c1)N1CCCCC1,1% (active)
17,COc1ccccc1C(=O)Nc1ccc2nc(N3CCC(C)CC3)cc(C)c2c1,0% (active)
18,Cc1ccc(CNC(=O)CN2N=C(c3ccc(C)cc3)CCC2=O)cc1,80%
19,CCc1ccccc1NS(=O)(=O)c1ccc2c(c1)CCN2C(=O)C1CC1,72%
20,Cc1ccc(OC(=O)c2snnc2C)cc1C,117%
21,COc1ccccc1C(=O)Nc1ccccc1C(=O)OCc1cc(=O)n2c(C)csc2n1,131%
22,COc1ccc(OCC(=O)Nc2ccc(-c3nc4cc(C)c(C)cc4o3)cc2)cc1,77%
